Assay results published in PubChem BioAssay (NCATS).
Unmarked numbers belong to inactive results. Results filed as inconclusive are left out. Where a call stands in place of a potency, no number is given. The source made the active and inactive calls. Calls follow the shape of the dose curve; as a rule, active = well fitted curve in the direction sought with a large enough effect; inconclusive = small, poorly fitted or top-dose-only effect, or another doubt; inactive = no such curve, though single readings can be large; an effect the other way counts as inactive or inconclusive.

molecular target: Lysine-specific demethylase 5B (Homo sapiens) (UniProt Q9UGL1); assay: Optimization screen for KDM5B Histone Demethylases FDH coupled qHTS against the LOPAC library (AID 1347166); settings: KDM5B demethylation, FDH-coupled NADH fluorescence (FDH is formaldehyde dehydrogenase); series mostly up to 57.5 µM
Method in brief: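 KDM5BDeltaAP (200nM final) in 50mM HEPES pH 7.5, 0.01% Tween-20 was preincubated with compound for 10 min at room temperature. A substrate mix of 12.5uM H3K4Me3, 25uM a-ketoglutarate, ascorbate, Fe2+, NAD+ and formaldehyde dehydrogenase was then added. NADH fluorescence (340/450 nm) was read initially and after 30 min.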

Lysine-specific demethylase 5B (Homo sapiens), sequence (Q9UGL1 whole entry, looked up): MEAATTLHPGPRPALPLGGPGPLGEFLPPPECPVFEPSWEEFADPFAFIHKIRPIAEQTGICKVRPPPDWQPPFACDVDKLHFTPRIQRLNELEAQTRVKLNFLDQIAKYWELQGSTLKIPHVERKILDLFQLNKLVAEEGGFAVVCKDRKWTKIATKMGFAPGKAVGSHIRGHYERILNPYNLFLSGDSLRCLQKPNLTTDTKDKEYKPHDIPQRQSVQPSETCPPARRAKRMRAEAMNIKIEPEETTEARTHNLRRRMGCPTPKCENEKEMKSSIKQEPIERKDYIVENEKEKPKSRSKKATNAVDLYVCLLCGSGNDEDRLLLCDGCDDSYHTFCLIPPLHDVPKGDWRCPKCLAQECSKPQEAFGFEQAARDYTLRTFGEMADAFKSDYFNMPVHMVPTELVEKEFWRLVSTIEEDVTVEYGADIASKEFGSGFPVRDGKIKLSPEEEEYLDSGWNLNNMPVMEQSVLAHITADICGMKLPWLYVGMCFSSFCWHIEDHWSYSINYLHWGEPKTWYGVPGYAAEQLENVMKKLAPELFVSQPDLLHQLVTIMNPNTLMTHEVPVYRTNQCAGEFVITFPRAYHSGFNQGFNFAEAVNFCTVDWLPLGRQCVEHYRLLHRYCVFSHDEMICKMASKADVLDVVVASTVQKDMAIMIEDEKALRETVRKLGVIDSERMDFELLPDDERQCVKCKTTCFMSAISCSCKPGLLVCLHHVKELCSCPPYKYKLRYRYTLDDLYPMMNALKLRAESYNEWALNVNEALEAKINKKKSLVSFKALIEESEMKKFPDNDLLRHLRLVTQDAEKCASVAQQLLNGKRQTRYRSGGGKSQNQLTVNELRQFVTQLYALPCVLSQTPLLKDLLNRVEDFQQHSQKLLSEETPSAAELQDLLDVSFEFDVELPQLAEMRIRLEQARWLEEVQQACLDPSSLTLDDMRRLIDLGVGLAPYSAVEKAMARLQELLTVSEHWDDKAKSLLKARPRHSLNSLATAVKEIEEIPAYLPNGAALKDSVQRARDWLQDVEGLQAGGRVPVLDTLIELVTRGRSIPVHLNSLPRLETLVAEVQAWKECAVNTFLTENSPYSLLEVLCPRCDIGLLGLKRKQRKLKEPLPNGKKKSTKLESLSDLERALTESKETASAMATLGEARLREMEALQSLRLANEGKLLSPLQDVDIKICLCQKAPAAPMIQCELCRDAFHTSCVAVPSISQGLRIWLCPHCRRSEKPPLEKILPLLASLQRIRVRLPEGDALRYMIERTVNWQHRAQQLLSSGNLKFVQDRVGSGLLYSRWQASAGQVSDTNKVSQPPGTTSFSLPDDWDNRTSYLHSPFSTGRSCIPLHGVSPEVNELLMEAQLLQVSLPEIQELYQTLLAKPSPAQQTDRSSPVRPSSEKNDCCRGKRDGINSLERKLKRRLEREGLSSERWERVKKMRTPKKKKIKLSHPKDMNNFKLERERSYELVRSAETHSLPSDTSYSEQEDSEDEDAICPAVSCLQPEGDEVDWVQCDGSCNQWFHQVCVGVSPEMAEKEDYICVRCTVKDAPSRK

SMILES | outcome
CSc1ccc2c(c1)C(N1CCN(C)CC1)Cc1ccccc1S2 (stereo not given) | inactive
OCCN1CCN(CCCN2c3ccccc3Sc3ccc(Cl)cc32)CC1 | inactive
CN(C)CCCN1c2ccccc2Sc2ccc(Cl)cc21 | inactive
CN1CCN(C2Cc3ccccc3Sc3ccc(Cl)cc32)CC1 (stereo not given) | inactive
CNCCC(Oc1ccc(C(F)(F)F)cc1)c1ccccc1 (stereo not given) | inactive
CCCCCCCCCCCCCCCC(=O)NCCO | inactive
NC1CCN(c2cccc(Cl)n2)CC1 | inactive
CN(C)CCCN1c2ccccc2CCc2ccccc21 | inactive
CSc1ccc2c(c1)N(CCC1CCCCN1C)c1ccccc1S2 (stereo not given) | inactive

tested on: not listed separately; assay: qHTS to identify inhibitors of the type 1 interferon - major histocompatibility complex class I in skeletal muscle: primary screen against the NCATS LOPAC collection (AID 1347405); settings: iHSKM muscle cells, IFN-b-induced MHC-I HiBiT luminescence, 24 h; series mostly up to 45.9 µM;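 also: lytic HiBiT luminescence reporting HLA-B protein level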; also: potency is read from the fitted curve at half-maximal effect
Method in brief: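 After 24 h at 37 C with compounds (7-point, 1:4.3 dilutions, 46 uM top final) plus 4 ng/ml IFN-beta, luminescence from lytic HiBiT detection was measured. HLA-B*08:01 in C25cl48 myoblasts carried an endogenous C-terminal HiBiT tag; medium lacked dexamethasone.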

SMILES | Potency
CC(C)NC[C@H](O)c1ccc(O)c(O)c1 | inactive
CNCC(O)c1ccc(O)c(O)c1 (stereo not given) | inactive
CN1CCC[C@@H]1Cc1c[nH]c2ccc(CCS(=O)(=O)c3ccccc3)cc12 | inactive
C[C@H](NC(CCc1ccccc1)C(=O)O)C(=O)N1CCC[C@H]1C(=O)O (stereo not given in full) | inactive
CNCCCC1c2ccccc2C=Cc2ccccc21 | inactive
O=C1NC(=O)[C@@]2(CCOc3ccc(F)cc32)N1 | inactive
C=Cc1c(C)c2cc3[nH]c(cc4nc(cc5nc(cc1[nH]2)C(C)=C5CCC(=O)O)C(CCC(=O)O)=C4C)c(C)c3C=C | inactive
CC(=O)c1ccc2c(c1)N(CCCN(C)C)c1ccccc1S2 | inactive
CCCCN(CCCC)CC(O)c1cc(Cl)cc2c1-c1ccc(Cl)cc1/C2=C/c1ccc(Cl)cc1 (stereo not given) | inactive
CCCCc1ncc(/C=C(\Cc2cccs2)C(=O)O)n1Cc1ccc(C(=O)O)cc1 | inactive
CC(C)c1c(C(=O)Nc2ccccc2)c(-c2ccccc2)c(-c2ccc(F)cc2)n1CC[C@@H](O)C[C@@H](O)CC(=O)O | inactive
C[C@H]1O[C@@H](n2cc(F)c(=O)[nH]c2=O)[C@H](O)[C@@H]1O | inactive
CCN(CC)CCNC(=O)c1c(C)[nH]c(/C=C2\C(=O)Nc3ccc(F)cc32)c1C | 10 µM (active)
Cc1cc(N)c2ccccc2[n+]1CCCCCCCCCC[n+]1c(C)cc(N)c2ccccc21 | inactive
CC1=C(CC(=O)O)c2cc(F)ccc2/C1=C\c1ccc(S(C)=O)cc1 (stereo not given) | inactive

tested on: not listed separately; assay: qHTS to identify inhibitors of the type 1 interferon - major histocompatibility complex class I in skeletal muscle: primary screen against the NCATS Pharmaceutical Collection (AID 1347407); settings: human skeletal muscle cells, IFN-b-induced MHC-I HiBiT luminescence, 24 h; series mostly up to 45.9 µM;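 also: luminescence of HiBiT knocked into endogenous HLA-B as interferon-induced MHC class I level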; also: potency is read from the fitted curve at half-maximal effect
Method in brief: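 A qHTS format is used: 8-point, 1:5 compound series with 46 uM top final concentration, applied alongside 4 ng/ml IFN-beta to HLA-B*08:01-HiBiT knock-in myoblasts. Luminescence is measured after 24 h treatment.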

SMILES | Potency | activity change, negative = inhibition
CNCC(O)c1ccc(O)c(O)c1 (stereo not given) | inactive | –
CN1CCC[C@@H]1Cc1c[nH]c2ccc(CCS(=O)(=O)c3ccccc3)cc12 | inactive | –
C[C@H](NC(CCc1ccccc1)C(=O)O)C(=O)N1CCC[C@H]1C(=O)O (stereo not given in full) | inactive | –
NC(=O)NC(=O)Cc1ccccc1 | inactive | –
C[C@@H]1CC[C@@]2(OC1)O[C@H]1C[C@H]3[C@@H]4CC[C@H]5C[C@@H](O)CC[C@]5(C)[C@H]4CC(=O)[C@]3(C)[C@H]1[C@@H]2C | – | -0.255% [at 3.83 µM]
CNCCCC1c2ccccc2C=Cc2ccccc21 | inactive | –
O=C1NC(=O)[C@@]2(CCOc3ccc(F)cc32)N1 | inactive | –
O=C(O)c1ccccc1-c1ccc(C(F)(F)F)cc1 | inactive | –
CC(=O)c1ccc2c(c1)N(CCCN(C)C)c1ccccc1S2 | inactive | –
CN(C)CCCO[C@@H]1[C@H]2OC(C)(C)O[C@H]2O[C@@H]1C(O)CO (stereo not given in full) | inactive | –
COc1ccc2[nH]c(S(=O)Cc3ncc(C)c(OC)c3C)nc2n1 (stereo not given) | inactive | –
OCCN1CCN(CCCN2c3ccccc3Sc3ccc(Cl)cc32)CC1 | inactive | –
CN(C)CCCN1c2ccccc2Sc2ccc(Cl)cc21 | inactive | –
Cn1c(=O)c2c(ncn2CC2OCCO2)n(C)c1=O | inactive | –
CCCCN(CCCC)CC(O)c1cc(Cl)cc2c1-c1ccc(Cl)cc1/C2=C/c1ccc(Cl)cc1 (stereo not given) | inactive | –
CCCCc1ncc(/C=C(\Cc2cccs2)C(=O)O)n1Cc1ccc(C(=O)O)cc1 | inactive | –
C[C@H]1O[C@@H](n2cc(F)c(=O)[nH]c2=O)[C@H](O)[C@@H]1O | inactive | –
CCCCCCCCCCCCCCCC(=O)NCCO | inactive | –
NC(=O)c1ncn([C@@H]2O[C@H](CO)[C@@H](O)[C@H]2O)c1N | inactive | –
OC[C@H]1O[C@@H](O[C@@H]2[C@@H](CO)O[C@](O)(CO)[C@H]2O)[C@H](O)[C@@H](O)[C@H]1O | inactive | –
NC1CCN(c2cccc(Cl)n2)CC1 | inactive | –
CCN(CC)CCNC(=O)c1c(C)[nH]c(/C=C2\C(=O)Nc3ccc(F)cc32)c1C | 10.5 µM (active) | –
CC1=C(CC(=O)O)c2cc(F)ccc2/C1=C\c1ccc(S(C)=O)cc1 (stereo not given) | inactive | –

tested on: not listed separately; assay: qHTS for inhibitors of adenylyl cyclases using a fission yeast platform: a pilot screen against the NCATS LOPAC library (AID 1347410); settings: S. pombe CHP2027, fbp1-GFP fluorescence, 18 h, yeast expressing mammalian AC9 and human GNAS; series mostly up to 57.5 µM
Method in brief: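 Inhibition of GNAS-stimulated AC9 activity in S. pombe was inferred from derepression of a PKA-repressed fbp1-GFP reporter, measured as cytometric fluorescence after 18 h at 30C with compounds at up to 57 µM.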

SMILES | outcome
CC(C)NC[C@H](O)c1ccc(O)c(O)c1 | inactive
CNCC(O)c1ccc(O)c(O)c1 (stereo not given) | inactive
CN1CCC[C@@H]1Cc1c[nH]c2ccc(CCS(=O)(=O)c3ccccc3)cc12 | inactive
CSc1ccc2c(c1)C(N1CCN(C)CC1)Cc1ccccc1S2 (stereo not given) | inactive
C[C@H](NC(CCc1ccccc1)C(=O)O)C(=O)N1CCC[C@H]1C(=O)O (stereo not given in full) | inactive
CNCCCC1c2ccccc2C=Cc2ccccc21 | inactive
O=C1NC(=O)[C@@]2(CCOc3ccc(F)cc32)N1 | inactive
C=Cc1c(C)c2cc3[nH]c(cc4nc(cc5nc(cc1[nH]2)C(C)=C5CCC(=O)O)C(CCC(=O)O)=C4C)c(C)c3C=C | inactive
CC(=O)c1ccc2c(c1)N(CCCN(C)C)c1ccccc1S2 | inactive
OCCN1CCN(CCCN2c3ccccc3Sc3ccc(Cl)cc32)CC1 | inactive
CN(C)CCCN1c2ccccc2Sc2ccc(Cl)cc21 | inactive
CCCCN(CCCC)CC(O)c1cc(Cl)cc2c1-c1ccc(Cl)cc1/C2=C/c1ccc(Cl)cc1 (stereo not given) | inactive
CN1CCN(C2Cc3ccccc3Sc3ccc(Cl)cc32)CC1 (stereo not given) | inactive
CCCCc1ncc(/C=C(\Cc2cccs2)C(=O)O)n1Cc1ccc(C(=O)O)cc1 | inactive
CNCCC(Oc1ccc(C(F)(F)F)cc1)c1ccccc1 (stereo not given) | inactive
CC(C)c1c(C(=O)Nc2ccccc2)c(-c2ccccc2)c(-c2ccc(F)cc2)n1CC[C@@H](O)C[C@@H](O)CC(=O)O | inactive
C[C@H]1O[C@@H](n2cc(F)c(=O)[nH]c2=O)[C@H](O)[C@@H]1O | inactive
NC1[C@H]2CN(c3nc4c(cc3F)c(=O)c(C(=O)O)cn4-c3ccc(F)cc3F)C[C@@H]12 (stereo not given in full) | inactive
CCN(CC)CCNC(=O)c1c(C)[nH]c(/C=C2\C(=O)Nc3ccc(F)cc32)c1C | inactive
CN(C)CCCN1c2ccccc2CCc2ccccc21 | inactive
Cc1cc(N)c2ccccc2[n+]1CCCCCCCCCC[n+]1c(C)cc(N)c2ccccc21 | inactive
CC1=C(CC(=O)O)c2cc(F)ccc2/C1=C\c1ccc(S(C)=O)cc1 (stereo not given) | inactive
CSc1ccc2c(c1)N(CCC1CCCCN1C)c1ccccc1S2 (stereo not given) | inactive
